An excerpt weighted towards active compounds, which were near 19% of everything screened.
IL-1B inflam inh – blocks inflammasome-driven IL-1 beta release; THP-1 LPS/ATP IL-1B secretion, AlphaLISA, 16 h; active compounds read low; activity change, % at 57.5 µM; hit rate 4.7% among 360,000; in the data active = activity change below about -50%; inconclusive = mostly about -30% to -49%; note: % is set by controls: 0 for no effect and ±100 for the full control effect
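THP-1 cells pretreated 1 hr with compounds (up to 57.5 uM final), then stimulated with LPS (250 ng/mL final) plus ATP (1.25 mM final); secreted IL-1B measured by AlphaLISA after 16 hr, decreased signal indicating inhibition.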
ASM inhibitor – human S-ASM enzyme inhibition; P17405; placental ASM, HMU-PC fluorogenic substrate, 60 min; Potency, µM (series often up to 57.5 µM), for inactives: top-dose activity change, negative = inhibition, actives largely listed as inhibitors; hit rate 0.006% among 340,000; note: potency is the fitted concentration of half-maximal effect
Target sequence (P17405 47-631 limits assumed): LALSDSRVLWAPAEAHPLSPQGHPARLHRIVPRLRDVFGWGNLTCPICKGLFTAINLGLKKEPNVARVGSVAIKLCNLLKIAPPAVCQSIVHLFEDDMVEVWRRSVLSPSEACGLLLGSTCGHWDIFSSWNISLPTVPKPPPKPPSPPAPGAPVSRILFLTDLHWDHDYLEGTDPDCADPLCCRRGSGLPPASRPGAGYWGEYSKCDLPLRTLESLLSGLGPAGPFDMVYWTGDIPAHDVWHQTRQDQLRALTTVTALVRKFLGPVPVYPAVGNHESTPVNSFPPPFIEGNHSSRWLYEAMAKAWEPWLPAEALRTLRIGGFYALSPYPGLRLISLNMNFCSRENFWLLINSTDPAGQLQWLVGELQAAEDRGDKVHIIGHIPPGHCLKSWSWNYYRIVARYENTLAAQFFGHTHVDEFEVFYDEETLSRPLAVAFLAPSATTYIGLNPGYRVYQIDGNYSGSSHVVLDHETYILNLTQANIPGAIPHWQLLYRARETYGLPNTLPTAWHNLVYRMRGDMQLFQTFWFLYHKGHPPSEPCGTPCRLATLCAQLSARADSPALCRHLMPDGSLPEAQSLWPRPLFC
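HMU-PC0 cleavage (9 uM final) by human placental ASM, 60 min at 37 °C following 10 min compound exposure at RT; stopped at pH 10, fluorescence Ex 386/Em 447 nm.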
TGFb SMAD3 inh – blocks TGF-b signaling; AID 588855; hit rate 1.2% among 410,000; HepG2 CAGA-GFP TGF-b/SMAD3 reporter, GFP fluorescence, 18 h; TGF-beta stimulated, 500 pg/mL final; Potency, µM (doses to about 46.1 µM), for the others: at the top dose activity, negative = inhibition, hits mostly inhibitors; note: potency is the fitted concentration of half-maximal effect; % is set by controls: 0 for no effect and ±100 for the full control effect; nearly all actives have a fitted effect of over 65% in size
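HEPG2 CAGA-GFP cells (1000/well, DMEM with 1% FBS) were pre-incubated 2 h at 37 degrees C, given compound by pin tool, then stimulated with TGF-beta at 500 pg/mL final for 18 h before per-cell GFP fluorescence imaging.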
DT40 TDP1 no CPT – qHTS for Inhibitors of human tyrosyl-DNA phosphodiesterase 1 (TDP1): qHTS in cells in absence of CPT; DT40 Tdp1-/- hTDP1 cells, no CPT, ATP luminescence, 48 h; AID 686978, 2013; hit rate 15% among 420,000; Potency, µM (series often up to 46.2 µM), without a hit: top-dose activity change, negative = growth inhibition, hits mostly inhibitors; note: potency is the fitted concentration of half-maximal effect; % is set by controls: 0 for no effect and ±100 for the full control effect; nearly all actives have a fitted effect of over 55% in size
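Growth kinetics read by CellTiter-Glo luminescence after ≥48 hr at 37 °C. Cells: DT40 Tdp1-/- stably carrying human TDP1, 400 per well, compound exposure in the absence of CPT (DMSO vehicle).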
DT40 TDP1 CPT – DT40-hTDP1 cell growth loss with CPT; chicken DT40 Tdp1-/-;hTDP1 cells + 20 nM CPT, ATP luminescence, 48 h; hit rate 12% among 420,000; AID 686979; Potency, µM (titrated, usually from 46.2 µM), for inactives: at the highest dose activity change, negative = growth inhibition, usual class: inhibitors; note: potency is the fitted concentration of half-maximal effect; % is set by controls: 0 for no effect and ±100 for the full control effect; nearly all actives have a fitted effect of over 55% in size
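Cell growth measured by CellTiter-Glo luminescence after a minimum 48 h, 37 C compound exposure with 20 nM CPT in Tdp1-knockout DT40 cells stably expressing hTDP1, seeded 400/well; qHTS titration format.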
HepG2 tox – HepG2 cytotoxicity, counter-screen for TGF-b inhibitors; HepG2 CAGA-GFP viability, ATP luminescence, 18 h; hit rate 0.76% among 410,000; Potency, µM (top dose mostly 46.1 µM), for the others: at the top dose activity change, negative = cytotoxicity, actives largely listed as cytotoxic; note: potency is the fitted concentration of half-maximal effect
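CellTiter-Glo luminescence gave cytotoxicity after 18 hours at 37 degrees C. The cells were HepG2 CAGA-GFP in 1% FBS DMEM, stimulated with 500 pg/mL TGF-beta after compound addition. %Activity was normalised to no-cell wells (complete cell-killing) and DMSO (no toxicity), and curves were fitted and classified.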
Active calls of the source: *; i = inactive; ? = inconclusive; . = no result shown. Unless noted, calls come from the whole dose curve; as a rule, active = well fitted curve in the direction sought with a large enough effect; inconclusive = small, poorly fitted or top-dose-only effect, or another doubt; inactive = no such curve, though single readings can be large; an effect the other way counts as inactive or inconclusive.

SMILES | IL-1B inflam inh | ASM inhibitor | TGFb SMAD3 inh | DT40 TDP1 no CPT | DT40 TDP1 CPT | HepG2 tox
CCOc1cccc(C2c3c(oc4cc(C)c(C)cc4c3=O)C(=O)N2c2nc(C)c(C)s2)c1 (stereo not drawn) | . | . | -4% | -28% | -6% | -5%
CCc1cc(C(=O)N2CCc3c([nH]c4ccccc34)C2c2ccc(OC)cc2F)no1 (stereo not drawn) | ? | -26% | -18% | 23µM* | ? | -8%
O=C(N/N=C\c1cc2c(cc1Cl)OCO2)c1cccs1 | 0 | 1% | -20% | ? | ? | -17%
CCOC(=O)N1CCN(C(=O)c2ccc3c(c2)N(Cc2ccc(F)cc2)CCS3)CC1 | 21 | 69% | ? | 9.2µM* | 8.2µM* | -27%
CC1Cc2cc(S(=O)(=O)N3CCN(c4ccccc4F)CC3)ccc2N1C(=O)C1CCC1 (stereo not drawn) | . | . | -13% | -13% | ? | -15%
CCCCCCNCc1ccc(Br)cc1 | -56* | 6% | -2% | ? | ? | -25%
CC(=O)Nc1ccc(S(=O)(=O)Nc2c(NC3CCCCC3)c3ccccc3oc2=O)cc1 | 0 | 4% | 5% | ? | 8% | -19%
O=C(CNC1=NCCC1)c1ccc2c(c1)OCCO2 | 9 | -2% | -7% | 18µM* | ? | 6%
O=C(CN1C(=O)c2ccccc2C1=O)Nc1cc(C(=O)O)cc(C(=O)O)c1 | 14 | 6% | 3% | 18% | -4% | 4%
CN(C)C(=O)CCc1nc(-c2ccc(C(C)(C)C)cc2)no1 | -15 | 4% | 7% | 21µM* | 16µM* | -7%
Cc1c(Cl)c([N+](=O)[O-])nn1CCCC(=O)Nc1cccc(Cl)c1 | -3 | -2% | 0% | ? | ? | 5%
CC(C)NS(=O)(=O)c1ccc(Oc2ncc(C(F)(F)F)cc2Cl)cc1 | -2 | -2% | -10% | ? | ? | -18%
CCC1CCCCN1C(=O)c1ccc2nc(Cc3ccc(OC)cc3)oc2c1 (stereo not drawn) | -5 | 1% | -9% | ? | ? | 0%
Cc1cc2oc(=O)cc(CN3CCN(c4ccc(Cl)c(Cl)c4)CC3)c2cc1Cl | -9 | . | -23% | -1% | -12% | -41%
COc1ccc(C(=O)N/N=C/c2ccc(OC)c(COc3ccccc3)c2)cc1 | ? | -11% | 2% | ? | ? | -20%
CC(=O)c1cccc(Nc2ncnc3ccc(Br)cc23)c1 | 117 | -3% | -11% | 21µM* | 16µM* | -16%
O=C(COc1ccccc1)NNc1nc2c(F)cccc2s1 | 33 | 1% | -6% | 2% | 7% | -4%
O=C(COc1ccc(Br)cc1)c1ccc2c(c1)CCCC2 | -27 | -5% | 26% | 23µM* | ? | -5%
CCOC(=O)c1cc2c(=O)n3ccccc3nc2n(Cc2ccco2)c1=NC(=O)c1cc(C)cc(C)c1 | . | . | -22% | 1.2µM* | 1.3µM* | -42%
CCOc1ccc2nc(NC(=O)CS(=O)(=O)c3ccc(C)cc3)sc2c1 | 17 | -8% | 24% | 16µM* | -14% | -42%
COCc1c(C(=O)NC2CCCCCC2)oc2ccccc12 | -26 | -2% | -10% | ? | ? | -22%
CNc1cc(-c2ccc(OC)nc2)ncn1 | 0 | . | 10% | -21% | -28% | 7%
COc1cccc(CNC(=O)c2ccc3nc(CCc4ccccc4)oc3c2)c1OC | . | . | 23% | ? | -23% | 0%
CCOc1ccc(NC(=O)CSC2=Nc3ccccc3C3=NC(CCC(=O)NCc4ccccc4)C(=O)N23)cc1 (stereo not drawn) | . | . | -1% | 16µM* | ? | -39%
COC(=O)c1ccc(-n2nnc(-c3nc(-c4ccccc4Cl)no3)c2C)cc1 | . | . | . | -8% | 7% | 3%
SMILES | IL-1B inflam inh | ASM inhibitor | TGFb SMAD3 inh | DT40 TDP1 no CPT | DT40 TDP1 CPT | HepG2 tox
O=C(NCc1ccccc1CN1CCOCC1)c1ccc(-n2cccn2)cc1 | -15 | -3% | 4% | ? | ? | -1%
O=C(NCc1cccnc1)c1cc(C2CCCN(C(=O)c3cccc(O)c3)C2)on1 (stereo not drawn) | 48 | . | 25% | -14% | 0% | -4%
O=C(O)CC(CC(=O)O)(C(=O)O)c1ccccc1 | 14 | 3% | 1% | 7% | 1% | 4%
CC(C(=O)Nc1ccccc1C(F)(F)F)n1nc(-c2ccccc2)c2c(c1=O)CCCC2 (stereo not drawn) | . | . | ? | 16µM* | ? | -20%
COc1ccc(-c2c3c(cc4ncn(Cc5ccccc5)c24)COC3=O)cc1 | 18 | -1% | -17% | 23µM* | ? | 0%
CC(C)(C)Nc1nc(Cl)nc(Nc2ccccc2)n1 | -65* | -1% | 0% | ? | ? | -2%
COC(=O)c1ccc(CSc2nnc(-c3c[nH]c4ccccc34)n2C)o1 | -1 | 7% | -37% | 13µM* | 23µM* | 1%
NC(=O)c1cc(S(=O)(=O)NCC2CCC(C(=O)Nc3ccc(Cl)cc3)CC2)cs1 (stereo not drawn) | . | . | -9% | ? | ? | -7%
O=C(CSc1ccc(-c2ccc(F)cc2)nn1)N1CCCc2ccccc21 | 14 | -4% | 6% | ? | 16µM* | -20%
CCN1C(=O)[C@@H]2[C@@H](c3ccc(SC4CCCCC4)cc3)N3CCC[C@@]3(C(=O)OC)[C@@H]2C1=O | -2 | -8% | 2% | 21µM* | ? | -3%
O=C(Cn1c(-c2ccccc2)noc1=O)Nc1ccc(S(=O)(=O)N2CCOCC2)cc1 | -3 | -3% | -10% | -6% | 4% | 1%
Cc1cc(C)nc(-n2nc(C)c3c2NC(=O)CC3c2cccc(O)c2)n1 (stereo not drawn) | . | . | 1% | ? | ? | -9%
